Results taken from paper PMC7862700, “An all-to-all approach to the identification of sequence-specific readers for epigenetic DNA modifications on cytosine”.

Legend:
Experiment in all cases: DAPPL (digital affinity profiling via proximity ligation, sequencing); 10 mM Tris-HCl pH 7.5, 50 mM NaCl, 1 mM DTT, 4% glycerol, room temperature, 30 min; GST-TFs on glutathione beads, 16-mer random dsDNA library, 0.1% formaldehyde crosslink after washing; high values mean tight binding
[1] = target: T1, FLI1 (Homo sapiens, UniProt Q01543 1-452); details: protein: recombinant; tags: N-terminal GST; dsDNA, one strand shown
T1 sequence: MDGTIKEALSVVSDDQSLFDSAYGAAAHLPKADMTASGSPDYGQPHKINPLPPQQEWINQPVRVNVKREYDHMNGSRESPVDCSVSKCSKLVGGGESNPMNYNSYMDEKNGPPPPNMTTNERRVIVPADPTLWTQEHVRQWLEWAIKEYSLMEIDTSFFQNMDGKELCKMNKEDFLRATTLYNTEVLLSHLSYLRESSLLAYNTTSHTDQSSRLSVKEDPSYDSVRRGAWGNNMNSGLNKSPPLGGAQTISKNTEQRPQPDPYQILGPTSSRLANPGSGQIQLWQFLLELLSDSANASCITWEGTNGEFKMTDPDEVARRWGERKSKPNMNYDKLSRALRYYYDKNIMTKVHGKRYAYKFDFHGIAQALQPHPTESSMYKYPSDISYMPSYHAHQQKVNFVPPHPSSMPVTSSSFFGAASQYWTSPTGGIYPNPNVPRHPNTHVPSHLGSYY
How it was run: (§1)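 Pools of DNA-barcoded human transcription factors, expressed in yeast as GST fusions on glutathione beads and combined with a tag-only sample, were incubated with 200 nmole of a 16-mer random double-stranded DNA library. Incubation took 30 min at room temperature in Tris/NaCl/DTT/glycerol buffer and was followed by washing, 0.1% formaldehyde crosslinking, proximity ligation (BsaI/T4 ligase, 1 h, 37 °C), PCR amplification and sequencing on an Illumina NextSeq500. Binding signal is the ratio of a hexamer's read frequency for a factor to its frequency for the tag-only sample.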

[2] = target: T2, ELK1 (Homo sapiens, UniProt P19419 1-428); details: protein: recombinant; tags: N-terminal GST; dsDNA, one strand shown
T2 sequence: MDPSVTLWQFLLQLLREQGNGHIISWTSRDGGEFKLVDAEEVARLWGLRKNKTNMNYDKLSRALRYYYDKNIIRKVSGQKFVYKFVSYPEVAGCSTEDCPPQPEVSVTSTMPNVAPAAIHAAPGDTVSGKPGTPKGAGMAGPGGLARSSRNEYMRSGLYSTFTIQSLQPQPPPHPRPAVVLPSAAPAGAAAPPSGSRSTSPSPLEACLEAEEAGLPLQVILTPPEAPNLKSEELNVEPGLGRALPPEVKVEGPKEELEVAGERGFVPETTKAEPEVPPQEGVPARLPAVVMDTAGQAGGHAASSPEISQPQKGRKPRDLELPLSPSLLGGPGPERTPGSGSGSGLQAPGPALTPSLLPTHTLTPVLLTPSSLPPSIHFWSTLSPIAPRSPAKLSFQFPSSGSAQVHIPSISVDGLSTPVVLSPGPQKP
How it was run: as §1

[3] = target: T3, GABPA (Homo sapiens, UniProt Q06546 1-454); details: protein: recombinant; tags: N-terminal GST; dsDNA, one strand shown
T3 sequence: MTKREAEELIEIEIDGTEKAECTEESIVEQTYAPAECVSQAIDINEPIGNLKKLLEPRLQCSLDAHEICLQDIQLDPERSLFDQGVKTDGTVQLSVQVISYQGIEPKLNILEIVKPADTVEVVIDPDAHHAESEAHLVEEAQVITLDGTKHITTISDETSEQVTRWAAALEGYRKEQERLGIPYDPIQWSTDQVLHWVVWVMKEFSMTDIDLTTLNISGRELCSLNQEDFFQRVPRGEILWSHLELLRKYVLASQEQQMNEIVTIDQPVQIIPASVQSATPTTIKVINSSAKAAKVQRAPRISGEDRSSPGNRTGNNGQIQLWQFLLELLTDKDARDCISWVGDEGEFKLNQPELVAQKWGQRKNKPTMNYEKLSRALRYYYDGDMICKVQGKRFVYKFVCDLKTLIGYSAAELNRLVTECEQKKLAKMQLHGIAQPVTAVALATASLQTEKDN
How it was run: as §1

[4] = target: T4, ERG (Homo sapiens, UniProt P11308 1-479); details: protein: recombinant; tags: N-terminal GST; dsDNA, one strand shown
T4 sequence: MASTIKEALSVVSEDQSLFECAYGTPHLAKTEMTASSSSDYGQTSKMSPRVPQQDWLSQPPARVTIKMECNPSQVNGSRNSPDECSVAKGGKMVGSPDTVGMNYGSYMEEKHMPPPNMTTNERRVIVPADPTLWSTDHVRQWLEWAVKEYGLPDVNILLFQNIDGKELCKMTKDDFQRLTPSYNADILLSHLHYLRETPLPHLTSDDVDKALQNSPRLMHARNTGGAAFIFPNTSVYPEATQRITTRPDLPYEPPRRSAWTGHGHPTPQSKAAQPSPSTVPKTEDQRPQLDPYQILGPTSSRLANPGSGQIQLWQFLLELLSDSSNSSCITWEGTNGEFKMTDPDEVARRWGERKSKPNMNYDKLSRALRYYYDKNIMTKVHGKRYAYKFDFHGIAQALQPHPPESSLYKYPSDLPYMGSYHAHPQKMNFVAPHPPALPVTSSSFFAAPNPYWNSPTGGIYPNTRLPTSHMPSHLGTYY
How it was run: as §1

[5] = target: ELF1 (Homo sapiens, UniProt P32519 1-619); details: protein: recombinant; tags: N-terminal GST; dsDNA, one strand shown
How it was run: as §1

[6] = target: T5, EHF (Homo sapiens, UniProt Q9NZC4 1-300); details: protein: recombinant; tags: N-terminal GST; dsDNA, one strand shown
T5 sequence: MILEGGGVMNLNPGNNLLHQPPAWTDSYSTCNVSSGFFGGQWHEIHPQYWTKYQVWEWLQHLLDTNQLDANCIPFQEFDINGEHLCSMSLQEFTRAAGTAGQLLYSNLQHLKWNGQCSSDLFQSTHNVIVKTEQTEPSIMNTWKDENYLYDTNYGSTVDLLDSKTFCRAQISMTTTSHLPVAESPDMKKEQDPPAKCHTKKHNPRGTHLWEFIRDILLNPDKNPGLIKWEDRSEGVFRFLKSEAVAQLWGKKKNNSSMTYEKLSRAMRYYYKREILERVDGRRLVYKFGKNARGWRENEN
How it was run: as §1

[7] = target: SPI1 (Homo sapiens, UniProt P17947 1-270); details: protein: recombinant; tags: N-terminal GST; dsDNA, one strand shown
How it was run: as §1

[8] = target: SPIB (Homo sapiens, UniProt Q01892 1-262); details: protein: recombinant; tags: N-terminal GST; dsDNA, one strand shown
How it was run: as §1

[9] = target: T6, ELK3 (Homo sapiens, UniProt P41970 1-407); details: protein: recombinant; tags: N-terminal GST; dsDNA, one strand shown
T6 sequence: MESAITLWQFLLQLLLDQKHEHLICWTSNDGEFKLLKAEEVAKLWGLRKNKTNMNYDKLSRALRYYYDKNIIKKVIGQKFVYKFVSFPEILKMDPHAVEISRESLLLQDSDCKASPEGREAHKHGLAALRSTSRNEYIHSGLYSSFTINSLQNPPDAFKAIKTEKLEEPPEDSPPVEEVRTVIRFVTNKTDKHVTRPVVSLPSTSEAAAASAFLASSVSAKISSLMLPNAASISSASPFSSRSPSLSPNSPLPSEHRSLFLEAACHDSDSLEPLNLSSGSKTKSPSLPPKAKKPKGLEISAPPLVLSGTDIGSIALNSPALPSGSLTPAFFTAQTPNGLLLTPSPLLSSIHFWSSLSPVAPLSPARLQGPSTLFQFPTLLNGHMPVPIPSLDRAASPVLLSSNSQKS
How it was run: as §1

[10] = target: T7, FEV (Homo sapiens, UniProt Q99581 1-238); details: protein: recombinant; tags: N-terminal GST; dsDNA, one strand shown
T7 sequence: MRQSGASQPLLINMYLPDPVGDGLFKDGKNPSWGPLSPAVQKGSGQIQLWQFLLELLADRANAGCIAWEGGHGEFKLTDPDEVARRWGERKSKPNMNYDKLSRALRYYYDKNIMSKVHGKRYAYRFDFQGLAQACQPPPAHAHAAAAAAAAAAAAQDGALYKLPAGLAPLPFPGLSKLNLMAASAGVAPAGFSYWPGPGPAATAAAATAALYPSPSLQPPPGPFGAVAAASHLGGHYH
How it was run: as §1

[11] = target: ETV5 (Homo sapiens, UniProt P41161 1-510); details: protein: recombinant; tags: N-terminal GST; dsDNA, one strand shown
How it was run: as §1

[12] = target: HSF1 (Homo sapiens, UniProt Q00613 1-529); details: protein: recombinant; tags: N-terminal GST; chain copies: 3; dsDNA, one strand shown
How it was run: as §1

[13] = target: T8, SPIC (Homo sapiens, UniProt Q8N5J4 1-248); details: protein: recombinant; tags: N-terminal GST; dsDNA, one strand shown
T8 sequence: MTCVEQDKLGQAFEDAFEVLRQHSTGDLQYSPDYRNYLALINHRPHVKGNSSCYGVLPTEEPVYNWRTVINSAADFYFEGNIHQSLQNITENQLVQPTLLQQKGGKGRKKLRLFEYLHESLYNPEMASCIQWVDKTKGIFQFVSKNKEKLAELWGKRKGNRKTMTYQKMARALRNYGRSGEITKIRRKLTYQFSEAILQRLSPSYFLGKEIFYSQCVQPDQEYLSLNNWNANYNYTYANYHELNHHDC
How it was run: as §1

[14] = target: ELF4 (Homo sapiens, UniProt Q99607 1-663); details: protein: recombinant; tags: N-terminal GST; dsDNA, one strand shown
How it was run: as §1

[15] = target: T9, ELK4 (Homo sapiens, UniProt P28324-2 1-405); details: protein: recombinant; tags: N-terminal GST; dsDNA, one strand shown
T9 sequence: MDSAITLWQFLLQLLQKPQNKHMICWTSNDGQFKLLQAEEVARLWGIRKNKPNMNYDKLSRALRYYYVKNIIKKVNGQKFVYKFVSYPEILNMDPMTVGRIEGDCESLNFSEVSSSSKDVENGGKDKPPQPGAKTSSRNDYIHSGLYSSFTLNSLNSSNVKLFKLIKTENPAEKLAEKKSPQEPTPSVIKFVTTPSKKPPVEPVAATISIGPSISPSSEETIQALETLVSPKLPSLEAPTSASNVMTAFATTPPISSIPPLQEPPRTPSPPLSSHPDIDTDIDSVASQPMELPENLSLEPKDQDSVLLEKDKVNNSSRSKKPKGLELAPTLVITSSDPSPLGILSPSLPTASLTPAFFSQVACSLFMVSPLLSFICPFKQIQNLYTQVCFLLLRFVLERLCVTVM
How it was run: as §1

[16] = target: T10, ETV2 (Homo sapiens, UniProt O00321 1-342); details: protein: recombinant; tags: N-terminal GST; dsDNA, one strand shown
T10 sequence: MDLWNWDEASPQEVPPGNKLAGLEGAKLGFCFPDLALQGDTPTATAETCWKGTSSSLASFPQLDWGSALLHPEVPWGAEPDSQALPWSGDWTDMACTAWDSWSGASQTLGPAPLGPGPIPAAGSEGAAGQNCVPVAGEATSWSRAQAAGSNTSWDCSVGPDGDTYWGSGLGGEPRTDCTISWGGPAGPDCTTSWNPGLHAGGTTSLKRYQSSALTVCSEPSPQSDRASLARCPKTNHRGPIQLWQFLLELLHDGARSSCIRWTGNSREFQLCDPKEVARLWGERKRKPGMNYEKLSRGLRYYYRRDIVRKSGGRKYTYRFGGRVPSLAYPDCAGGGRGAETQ
How it was run: as §1

[17] = target: T11, ELF3 (Homo sapiens, UniProt P78545 1-371); details: protein: recombinant; tags: N-terminal GST; dsDNA, one strand shown
T11 sequence: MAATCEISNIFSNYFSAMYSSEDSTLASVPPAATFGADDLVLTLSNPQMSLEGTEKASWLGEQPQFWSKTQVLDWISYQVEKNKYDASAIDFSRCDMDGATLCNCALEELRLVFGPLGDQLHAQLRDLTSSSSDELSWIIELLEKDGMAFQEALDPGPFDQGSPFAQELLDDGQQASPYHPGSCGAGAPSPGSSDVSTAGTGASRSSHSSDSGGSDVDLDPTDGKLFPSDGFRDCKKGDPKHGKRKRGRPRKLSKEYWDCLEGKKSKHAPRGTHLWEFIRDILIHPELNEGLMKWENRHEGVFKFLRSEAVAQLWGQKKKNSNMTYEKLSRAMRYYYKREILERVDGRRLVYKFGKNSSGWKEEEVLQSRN
How it was run: as §1

[18] = target: CRX (Homo sapiens, UniProt O43186 1-299); details: protein: recombinant; tags: N-terminal GST; dsDNA, one strand shown
How it was run: as §1

[19] = target: ETV1 (Homo sapiens, UniProt P50549 1-477); details: protein: recombinant; tags: N-terminal GST; dsDNA, one strand shown
How it was run: as §1

ETV5, sequence (P41161 whole entry): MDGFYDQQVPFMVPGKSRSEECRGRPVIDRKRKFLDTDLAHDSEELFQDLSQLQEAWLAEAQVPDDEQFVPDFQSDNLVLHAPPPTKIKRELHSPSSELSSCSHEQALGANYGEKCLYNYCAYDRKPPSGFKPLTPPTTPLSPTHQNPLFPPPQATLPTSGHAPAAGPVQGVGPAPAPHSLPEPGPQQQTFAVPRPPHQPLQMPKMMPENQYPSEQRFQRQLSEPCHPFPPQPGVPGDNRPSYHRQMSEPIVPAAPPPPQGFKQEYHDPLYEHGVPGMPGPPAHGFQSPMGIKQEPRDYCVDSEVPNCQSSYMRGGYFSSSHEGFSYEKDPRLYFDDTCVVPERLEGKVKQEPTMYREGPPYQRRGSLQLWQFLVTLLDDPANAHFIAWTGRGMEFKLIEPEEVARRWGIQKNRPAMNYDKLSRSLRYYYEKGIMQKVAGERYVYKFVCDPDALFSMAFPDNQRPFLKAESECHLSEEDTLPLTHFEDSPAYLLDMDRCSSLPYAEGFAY
CRX, sequence (O43186 whole entry): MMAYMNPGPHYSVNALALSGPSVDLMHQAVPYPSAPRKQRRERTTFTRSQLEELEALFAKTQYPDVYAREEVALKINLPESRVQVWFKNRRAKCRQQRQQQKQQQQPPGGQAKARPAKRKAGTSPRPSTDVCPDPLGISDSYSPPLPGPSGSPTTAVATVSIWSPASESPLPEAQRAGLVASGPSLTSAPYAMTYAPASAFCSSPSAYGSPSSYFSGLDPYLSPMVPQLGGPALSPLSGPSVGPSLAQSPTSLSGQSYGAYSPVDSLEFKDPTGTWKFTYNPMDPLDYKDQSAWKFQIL
HSF1, sequence (Q00613 whole entry): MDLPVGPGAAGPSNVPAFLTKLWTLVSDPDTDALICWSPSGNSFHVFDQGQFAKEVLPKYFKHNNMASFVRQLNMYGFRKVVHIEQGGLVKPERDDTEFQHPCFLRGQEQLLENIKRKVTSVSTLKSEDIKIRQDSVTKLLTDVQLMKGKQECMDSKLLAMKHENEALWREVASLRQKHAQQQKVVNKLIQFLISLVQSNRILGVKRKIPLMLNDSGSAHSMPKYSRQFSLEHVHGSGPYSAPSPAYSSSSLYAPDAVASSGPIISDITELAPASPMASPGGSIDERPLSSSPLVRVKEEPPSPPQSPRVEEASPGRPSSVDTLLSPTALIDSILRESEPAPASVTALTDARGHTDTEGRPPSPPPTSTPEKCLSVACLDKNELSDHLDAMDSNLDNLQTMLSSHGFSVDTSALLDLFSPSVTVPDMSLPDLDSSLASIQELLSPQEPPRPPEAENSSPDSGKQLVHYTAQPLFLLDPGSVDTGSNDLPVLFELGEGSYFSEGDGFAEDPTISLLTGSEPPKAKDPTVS
ETV1, sequence (P50549 whole entry): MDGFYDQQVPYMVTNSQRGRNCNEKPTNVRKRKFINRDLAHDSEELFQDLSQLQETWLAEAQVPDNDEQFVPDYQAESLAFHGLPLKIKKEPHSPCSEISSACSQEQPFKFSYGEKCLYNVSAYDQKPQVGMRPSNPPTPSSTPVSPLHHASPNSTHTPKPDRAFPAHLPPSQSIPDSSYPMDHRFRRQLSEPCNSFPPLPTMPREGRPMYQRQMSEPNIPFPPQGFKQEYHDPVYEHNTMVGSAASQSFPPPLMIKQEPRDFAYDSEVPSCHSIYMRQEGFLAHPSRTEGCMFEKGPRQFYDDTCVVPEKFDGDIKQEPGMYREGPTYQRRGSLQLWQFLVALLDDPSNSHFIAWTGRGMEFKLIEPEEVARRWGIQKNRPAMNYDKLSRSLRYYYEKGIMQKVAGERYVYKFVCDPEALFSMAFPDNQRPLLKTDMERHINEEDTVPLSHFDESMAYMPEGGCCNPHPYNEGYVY
ELF4, sequence (Q99607 whole entry): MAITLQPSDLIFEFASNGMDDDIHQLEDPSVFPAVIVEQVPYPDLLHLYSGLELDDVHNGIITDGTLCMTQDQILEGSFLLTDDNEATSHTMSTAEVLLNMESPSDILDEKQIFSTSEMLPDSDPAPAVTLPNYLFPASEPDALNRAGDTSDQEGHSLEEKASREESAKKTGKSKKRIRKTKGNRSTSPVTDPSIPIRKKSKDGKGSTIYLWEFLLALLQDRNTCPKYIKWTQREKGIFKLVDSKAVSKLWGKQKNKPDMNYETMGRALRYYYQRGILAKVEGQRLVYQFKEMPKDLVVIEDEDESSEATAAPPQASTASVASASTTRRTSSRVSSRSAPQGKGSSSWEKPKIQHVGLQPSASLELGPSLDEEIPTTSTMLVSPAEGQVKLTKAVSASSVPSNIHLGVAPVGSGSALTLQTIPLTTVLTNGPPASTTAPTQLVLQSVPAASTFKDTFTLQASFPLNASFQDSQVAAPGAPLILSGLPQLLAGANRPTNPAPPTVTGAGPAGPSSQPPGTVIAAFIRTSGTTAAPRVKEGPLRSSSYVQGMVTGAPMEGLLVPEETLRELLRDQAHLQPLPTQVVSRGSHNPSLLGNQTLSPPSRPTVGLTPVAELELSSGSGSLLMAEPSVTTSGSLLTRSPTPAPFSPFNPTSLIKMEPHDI
SPIB, sequence (Q01892 whole entry): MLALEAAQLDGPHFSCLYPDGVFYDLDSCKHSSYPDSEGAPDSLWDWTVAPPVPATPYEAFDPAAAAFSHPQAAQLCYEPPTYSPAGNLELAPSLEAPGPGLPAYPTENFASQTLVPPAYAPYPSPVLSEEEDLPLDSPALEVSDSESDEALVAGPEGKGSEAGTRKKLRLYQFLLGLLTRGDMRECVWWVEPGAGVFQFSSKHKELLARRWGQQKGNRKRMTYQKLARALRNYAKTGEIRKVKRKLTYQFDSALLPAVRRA
ELF1, sequence (P32519 whole entry): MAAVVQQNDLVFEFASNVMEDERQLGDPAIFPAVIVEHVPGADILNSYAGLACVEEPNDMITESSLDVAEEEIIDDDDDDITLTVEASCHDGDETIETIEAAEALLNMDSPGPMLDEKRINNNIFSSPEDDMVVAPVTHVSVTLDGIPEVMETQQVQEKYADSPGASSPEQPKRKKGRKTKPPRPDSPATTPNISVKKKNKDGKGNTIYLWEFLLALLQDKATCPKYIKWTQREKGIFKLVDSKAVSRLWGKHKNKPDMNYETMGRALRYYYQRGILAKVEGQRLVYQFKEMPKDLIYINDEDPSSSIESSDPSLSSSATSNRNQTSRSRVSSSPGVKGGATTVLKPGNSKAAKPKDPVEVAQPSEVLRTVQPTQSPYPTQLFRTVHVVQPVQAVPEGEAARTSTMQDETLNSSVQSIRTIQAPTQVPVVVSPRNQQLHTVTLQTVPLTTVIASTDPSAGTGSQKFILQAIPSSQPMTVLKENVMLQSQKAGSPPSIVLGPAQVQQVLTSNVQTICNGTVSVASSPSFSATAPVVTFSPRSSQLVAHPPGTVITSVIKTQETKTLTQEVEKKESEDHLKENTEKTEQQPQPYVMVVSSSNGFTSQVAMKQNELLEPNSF

TTCGAT
binding signal [1]: 1.32 fold enrichment (6-mer frequency, TF over GST control) | binding signal [2]: 1.23 fold enrichment (6-mer frequency, TF over GST control) | binding signal [3]: 1.22 fold enrichment (6-mer frequency, TF over GST control) | binding signal [4]: 1.43 fold enrichment (6-mer frequency, TF over GST control) | binding signal [5]: 1.41 fold enrichment (6-mer frequency, TF over GST control) | binding signal [6]: 1.38 fold enrichment (6-mer frequency, TF over GST control) | binding signal [7]: 1.29 fold enrichment (6-mer frequency, TF over GST control) | binding signal [8]: 1.24 fold enrichment (6-mer frequency, TF over GST control) | binding signal [9]: 1.32 fold enrichment (6-mer frequency, TF over GST control) | binding signal [10]: 1.27 fold enrichment (6-mer frequency, TF over GST control) | binding signal [11]: 1.36 fold enrichment (6-mer frequency, TF over GST control) | binding signal [12]: 1.79 fold enrichment (6-mer frequency, TF over GST control) | binding signal [13]: 1.3 fold enrichment (6-mer frequency, TF over GST control) | binding signal [14]: 1.27 fold enrichment (6-mer frequency, TF over GST control) | binding signal [15]: 1.16 fold enrichment (6-mer frequency, TF over GST control) | binding signal [16]: 1.23 fold enrichment (6-mer frequency, TF over GST control) | binding signal [17]: 1.42 fold enrichment (6-mer frequency, TF over GST control) | binding signal [18]: 1.56 fold enrichment (6-mer frequency, TF over GST control) | binding signal [19]: 1.34 fold enrichment (6-mer frequency, TF over GST control)
